# Molecular target: ANXA5
# Assay: pooled miR-30 sensor sort-seq; sequence = guide strand
# Conditions: shRNA
# Also: reference of the scale not given here.
row,Sequence,sensor-assay potency score (higher = more potent)
1,TTTCTGTCAGTACTTTTTCATT,-1.52
2,TAAATTGCCAGAAGTCTCGCGG,0.467
3,TTTCACAACAGCAAGGAGTAGT,-0.0711
4,TTCATAAGCATCATAAAGCCGA,-0.311
5,TACACTTTAGTACTACAGCAGT,-0.815
6,TAATCTTTTGAATACAATCATC,-1.12
7,TTGGTCATGAGCATGCTAGTAT,-0.14
8,TTCTTCATAAACTTGTTTGATG,-0.36
9,TTCTTCTATGACGTGTATGTGT,-0.0894
10,TTGAAATCCTGATATAGTCATG,-1.04
11,TAGCATAATAGAGGGTCTCTGC,-0.439
12,TTAATTTTTCAAATTTTCCAGT,0.274
13,TTCGAATAGATTTCACAACAGC,-0.293
14,TTTAGTTGCGAACTTCACTAAT,-0.975
15,TCAAATGAGACACACTTCGTGT,-0.219
16,TTCTGATTTCAGGTCATCCAGA,-0.946
17,AACAGATCAATCTCACTCCTGG,-0.0547
18,TAAACTTAGTAACATTAAGTAC,-0.822
19,TTCTTCCTAAACTCCTTCCTGA,-0.49
20,TACTTGTCAAACACCTTTCTCA,0.224
21,TTCTTCTTCATAAACTTGTTTG,-0.985

# Molecular target: AP1S1
# Assay: as above
# Conditions: shRNA
row,Sequence,sensor-assay potency score (higher = more potent)
1,ATATCTCTTATAGACAACTTTG,-1.12
2,TTGCAGTAGGTCAGCCTGCTCG,-0.856
3,TTGTCTAAGAGCTCCACGTATC,-1.02
4,TTTCAGCACACTCTTCTTGGAG,-0.813
5,TTCAGCACACTCTTCTTGGAGG,-0.8
6,TTCTTCCGTTCCTTGTCCGAAG,-0.991
7,TATATTTACAGTTATTAGGGAG,0.379
8,TAGACAACTTTGAGGTCCCTCC,-0.899
9,TTCCGTTCCTTGTCCGAAGTGG,0.268
10,TTTGTCTAAGAGCTCCACGTAT,-0.832
11,TCTCTTATAGACAACTTTGAGG,-1.16
12,TCCAGCTCGCACACACTGCCAA,-0.956
13,TCGCGCACCATCTTCTTCCGTT,-0.362
14,TGTGATGAGCTCATTGTCTTGG,0.479
15,TATCTCTTATAGACAACTTTGA,-1.08
16,TTATAGACAACTTTGAGGTCCC,0.854
17,TCTTATAGACAACTTTGAGGTC,-0.45
18,TTTGAGGTCCCTCCACTCCAGG,-1.48
19,ATCTCTTATAGACAACTTTGAG,-0.956
